Laboratory results: PubChem BioAssay (Tox21)
Results filed as inconclusive are left out. Active and inactive are the calls of the source. Unless noted, calls come from the whole dose curve; as a rule, active = well fitted curve in the direction sought with a large enough effect in the repeat runs; inconclusive = weak or mixed curves; inactive = no such curve, though single readings can be large; an effect the other way counts as inactive or inconclusive.

Legend:
[1] = biological target: Thyrotropin receptor (Homo sapiens) (UniProt P16473); test: qHTS assay to identify small molecule agonists of the thyroid stimulating hormone receptor (TSHR) signaling pathway (AID 1224843; calls by dose curve; note: nearly all actives have a fitted effect of over 45% in size)
Thyrotropin receptor (Homo sapiens), sequence (P16473 whole entry, looked up): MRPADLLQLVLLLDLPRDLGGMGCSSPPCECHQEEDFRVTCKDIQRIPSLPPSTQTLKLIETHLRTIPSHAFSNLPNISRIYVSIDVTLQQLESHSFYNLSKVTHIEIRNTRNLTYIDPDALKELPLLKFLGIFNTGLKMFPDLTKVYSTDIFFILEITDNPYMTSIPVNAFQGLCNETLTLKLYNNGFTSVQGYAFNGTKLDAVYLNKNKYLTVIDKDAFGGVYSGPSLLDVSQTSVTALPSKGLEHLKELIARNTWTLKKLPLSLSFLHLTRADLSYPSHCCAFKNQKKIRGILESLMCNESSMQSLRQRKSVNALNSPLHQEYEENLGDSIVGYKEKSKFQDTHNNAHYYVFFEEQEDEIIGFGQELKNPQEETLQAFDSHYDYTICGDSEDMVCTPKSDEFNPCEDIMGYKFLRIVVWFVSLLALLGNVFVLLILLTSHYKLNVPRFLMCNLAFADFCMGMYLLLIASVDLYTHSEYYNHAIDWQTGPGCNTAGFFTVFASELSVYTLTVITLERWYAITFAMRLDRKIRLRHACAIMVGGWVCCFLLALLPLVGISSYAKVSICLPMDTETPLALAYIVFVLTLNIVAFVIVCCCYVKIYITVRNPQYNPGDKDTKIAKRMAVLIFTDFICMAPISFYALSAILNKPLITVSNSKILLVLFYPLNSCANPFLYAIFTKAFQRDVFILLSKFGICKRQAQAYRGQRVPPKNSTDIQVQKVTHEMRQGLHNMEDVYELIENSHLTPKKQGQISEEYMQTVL
Method in brief: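 HEK293/TSHR, 800 cells/well; cpd 30 min RT; add cAMP-d2 + anti-cAMP-cryptate, 1 h RT; fluorescence read on plate reader. 15-pt titration, n=3.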

[2] = qHTS assay to identify small molecule agonists of the hypoxia (HIF-1) signaling pathway - cell viability counter screen (AID 1224844; calls by dose curve; note: nearly all actives have a fitted effect of over 50% in size)
Method in brief: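 Same wells as the HIF-1 reporter screen; ME-180 cells carrying HRE-bla, 17 hr treatment at 37C; CellTiter-Glo luminescence read after 30 min at room temperature.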

[3] = qHTS assay to identify small molecule agonists of H2AX (AID 1224845; active = well fitted activation curve with a large enough effect in the signal ratio in the repeat runs, not every such curve was filed as active; the % refers to the signal ratio)
Method in brief: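 Wild-type CHO-K1 cells, plated overnight, exposed 3hr at 37C to 15 concentrations (0.76% DMSO final). Lysed, then HTRF anti-pH2AX (S139) cryptate and anti-H2AX-d2 antibodies, 24 hr room temperature; 665/620 nm emission read.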

[4] = qHTS assay to identify small molecule agonists of the hypoxia (HIF-1) signaling pathway (AID 1224846; active = well fitted activation curve with a large enough effect in the signal ratio in the repeat runs, not every such curve was filed as active; the % refers to the signal ratio)
Method in brief: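 In ME-180 cells bearing an HRE-bla construct, 17 h treatment with DMSO-dissolved compounds at 37C was followed by CCF4-AM loading to quantify reporter induction.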

[5] = qHTS assay to identify small molecule agonists of H2AX - cell viability counter screen (AID 1224847; calls by dose curve; note: top concentration of the series differs between compounds; nearly all actives have a fitted effect of over 30% in size)
Method in brief: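 Compounds tested at 15 concentrations were incubated 3 hr at 37C with wild-type CHO-K1 cells; cellular ATP-based luminescence (CellTiter-Glo) indicated viability.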

[6] = qHTS RealTime-Glo MT Cell Viability Assay in HepG2 cells - 24 hour (AID 1224867); note: nearly all actives have a fitted effect of over 50% in size
Method in brief: (§1)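 Cells + NanoLuc/prosubstrate dispensed (600 cells/well) → 5 h at 37 C/5% CO2 → compounds in DMSO transferred → 40 h incubation at 37 C, luminescence read at 0, 8, 16, 24, 32, 40 h.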

[7] = A CellTox Green Cytotoxicity Assay to monitor cytotoxicity in HEK293 cells - 0 hour (AID 1224869); note: nearly all actives have a fitted effect of over 50% in size
Method in brief: (§2)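 Homogeneous no-lysis format: HEK293 cell suspension mixed with CellTox Green reagent, seeded, incubated 5 h at 37 C/5% CO2, then dosed by pintool with compound in DMSO.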

[8] = qHTS RealTime-Glo MT Cell Viability Assay in HepG2 cells - 40 hour (AID 1224870); note: nearly all actives have a fitted effect of over 50% in size
Method in brief: (§3)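 HepG2 cells (600/well) mixed with RealTime-Glo MT reagent, settled 5 h at 37 C/5% CO2 before compound addition. Nonlytic NanoLuc luminescence from viable-cell prosubstrate reduction read repeatedly during 40 h treatment at 37 C.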

[9] = qHTS RealTime-Glo MT Cell Viability Assay in HEK293 cells - 16 hour (AID 1224872)
Method in brief: (§4)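 Tox21 10K qHTS, HEK293, 600 cells/well, RealTime-Glo reagent co-dispensed with cells; 5 h preincubation, compound by pintool, 37 C, luminescence at 0–40 h.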

[10] = qHTS RealTime-Glo MT Cell Viability Assay in HepG2 cells - 8 hour (AID 1224873); note: nearly all actives have a fitted effect of over 55% in size
Method in brief: as §3

[11] = qHTS RealTime-Glo MT Cell Viability Assay in HEK293 cells - 40 hour (AID 1224874); conditions: RealTime-Glo luminescence; max response: hits give low values; note: nearly all actives have a fitted effect of over 50% in size
Method in brief: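 Measured as luminescence from the same continuously cultured HEK293 wells at successive time points (0, 8, 16, 24, 32, 40 h) after compound addition. Reagent present from seeding; dosing at 5 h; incubation 37 C.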

[12] = A CellTox Green Cytotoxicity Assay to monitor cytotoxicity in HepG2 cells - 16 hour (AID 1224876); note: nearly all actives have a fitted effect of over 45% in size; note: potency is the fitted concentration of half-maximal effect
Method in brief: (§5)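 Fluorescent DNA-binding dye, 600 HepG2 cells/well, 5 h preincubation then compound in DMSO; same plates read at 0–40 h, 37 C.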

[13] = qHTS RealTime-Glo MT Cell Viability Assay in HepG2 cells - 32 hour (AID 1224877); note: nearly all actives have a fitted effect of over 55% in size
Method in brief: as §1

[14] = A CellTox Green Cytotoxicity Assay to monitor cytotoxicity in HepG2 cells - 24 hour (AID 1224878); note: nearly all actives have a fitted effect of over 45% in size; note: potency is the fitted concentration of half-maximal effect
Method in brief: as §5

[15] = A CellTox Green Cytotoxicity Assay to monitor cytotoxicity in HepG2 cells - 40 hour (AID 1224879); note: nearly all actives have a fitted effect of over 40% in size; note: potency is the fitted concentration of half-maximal effect
Method in brief: as §5

[16] = qHTS RealTime-Glo MT Cell Viability Assay in HEK293 cells - 32 hour (AID 1224868); note: nearly all actives have a fitted effect of over 50% in size; note: potency is the fitted concentration of half-maximal effect; for activity change, negative = cytotoxic: top concentration of the series differs between compounds
Method in brief: as §4

[17] = A CellTox Green Cytotoxicity Assay to monitor cytotoxicity in HEK293 cells - 40 hour (AID 1224871); note: nearly all actives have a fitted effect of over 45% in size
Method in brief: as §2

[18] = A CellTox Green Cytotoxicity Assay to monitor cytotoxicity in HEK293 cells - 24 hour (AID 1224875); note: nearly all actives have a fitted effect of over 45% in size
Method in brief: as §2

[19] = qHTS assay to identify small molecule antagonists of the estrogen related receptor (ERR) signaling pathway from Tox21 library (AID 1224848); note: nearly all actives have a fitted effect of over 50% in size; note: potency is the fitted concentration of half-maximal effect
Method in brief: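 Compounds dissolved in DMSO are pin-transferred onto ERR reporter cells (2,000 per well) that have settled for 6 h at 37 C. Plates then incubate 18 h at 37 C before ONE-Glo luciferase reagent and a luminescence read 30 min later.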

[20] = qHTS assay to identify small molecule agonists of the estrogen related receptor (ERR) signaling pathway from Tox21 library (AID 1224849; calls by dose curve; note: nearly all actives have a fitted effect of over 15% in size); conditions: ERR reporter cell line, ONE-Glo luciferase, 18 h; at 92.4 µM (top of the series) unless noted
Method in brief: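 Reporter cells (ERR, NTP source) treated with Tox21 10K compounds 18 h, 37 C. Readout: ONE-Glo luminescence, 30 min RT.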
% is set by controls: 0 for no effect and ±100 for the full control effect.

CC(=O)c1ccc(Cl)c(Cl)c1Cl
inactive: Potency [1] | Potency [2] | Potency [3] | outcome [4] | Potency [5] | outcome [6] | Potency [7] | Potency [8] | Potency [9] | outcome [10] | max response [11] -19.2% | Potency [12] | Potency [13] | Potency [14] | Potency [15]

O=C(Cl)c1cc(Cl)cc(Cl)c1
inactive: Potency [1] | Potency [2] | Potency [3] | outcome [4] | Potency [5] | outcome [6] | Potency [16] | Potency [7] | Potency [17] | outcome [10] | max response [11] -8.34% | Potency [18] | Potency [12] | Potency [13] | Potency [14] | Potency [15]

CC(C)=CCCC(C)C=O (configuration not stated)
inactive: Potency [1] | Potency [2] | Potency [3] | outcome [4] | Potency [5] | outcome [6] | Potency [7] | Potency [8] | Potency [17] | Potency [9] | outcome [10] | max response [11] 3.8% | Potency [18] | Potency [12] | Potency [13] | Potency [14]

C[C@H](CN1CCCC1)C(=O)c1ccc(C(F)(F)F)cc1
active: Potency [12] 21.3 µM | Potency [14] 21.3 µM | Potency [15] 21.3 µM
inactive: Potency [1] | Potency [2] | Potency [3] | outcome [4] | Potency [5] | Potency [7] | outcome [10]

C=C[Si](OCC)(OCC)OCC
inactive: Potency [1] | Potency [2] | Potency [3] | outcome [4] | outcome [6] | Potency [16] | Potency [7] | Potency [8] | Potency [17] | Potency [9] | outcome [10] | max response [11] 11.4% | Potency [18] | Potency [12] | Potency [13] | Potency [14] | Potency [15]

CC(C)=CCC/C(C)=C/C=N/O
inactive: Potency [1] | Potency [2] | Potency [3] | outcome [4] | Potency [5] | outcome [6] | Potency [16] | Potency [7] | Potency [8] | Potency [9] | outcome [10] | max response [11] -25.1% | Potency [12] | Potency [13] | Potency [14] | Potency [15]

CC1=CC(=C(c2ccc(N)cc2)c2ccc(N)cc2)C=CC1=N
active: Potency [19] 2.19 µM
inactive: activation [1] 3.86% [at 8.39 µM] | activity change, negative = cytotoxicity [2] -15.8% [at 6.97 µM] | activation (H2AX phosphorylation) [3] -3.22% [at 14 µM] | activation [4] 0.607% [at 7.01 µM] | activity change, positive = activation [20] -47.7% [at 8.39 µM] | activity change, negative = cytotoxicity [6] -2.94% [at 6.97 µM] | cytotoxicity [7] -6.03% [at 6.97 µM] | activity change, negative = cytotoxic [8] -1.71% [at 6.97 µM] | cytotoxicity increase [17] 5.33% [at 6.97 µM] | viability change, negative = cytotoxic [10] 2.31% [at 6.97 µM] | activity change [18] -0.584% [at 6.97 µM, hits give high values] | activity change, negative = cytotoxic [13] -1.73% [at 6.97 µM] | cytotoxicity [14] 0.887% [at 6.97 µM]

CCC(C)CCCC(C)(C)O (configuration not stated)
inactive: Potency [1] | Potency [2] | Potency [3] | outcome [4] | Potency [5] | outcome [6] | Potency [7] | Potency [8] | Potency [17] | Potency [9] | outcome [10] | max response [11] 21.8% | Potency [18] | Potency [12] | Potency [13] | Potency [14] | Potency [15]

O=C(O)c1ccncc1
inactive: Potency [1] | Potency [2] | Potency [3] | Potency [5] | activity change, positive = activation [20] -23.5% | outcome [6] | Potency [16] | Potency [7] | Potency [8] | Potency [17] | Potency [9] | outcome [10] | max response [11] 9.67% | Potency [18] | Potency [12] | Potency [13] | Potency [14] | Potency [15]

Cc1ccc2ccccc2c1[N+](=O)[O-]
inactive: Potency [1] | Potency [2] | Potency [3] | outcome [4] | Potency [5] | outcome [6] | Potency [7] | Potency [8] | Potency [17] | Potency [9] | outcome [10] | max response [11] 5.94% | Potency [18] | Potency [12] | Potency [13] | Potency [14] | Potency [15]

COc1cccc([C@H](O)C2CCN(CCc3ccc(F)cc3)CC2)c1OC
inactive: Potency [1] | Potency [2] | Potency [3] | outcome [4] | Potency [5] | outcome [6] | Potency [7] | Potency [8] | Potency [17] | outcome [10] | Potency [18] | Potency [13] | Potency [14]

CCOc1ccccc1O
inactive: Potency [1] | Potency [2] | Potency [3] | outcome [4] | Potency [5] | outcome [6] | Potency [7] | Potency [8] | Potency [17] | outcome [10] | max response [11] -54.1% | Potency [18] | Potency [12] | Potency [13] | Potency [14] | Potency [15]
active: Potency [16] 1.74 µM

FC(F)(Cl)C(F)(Cl)Cl
inactive: Potency [1] | Potency [2] | Potency [3] | outcome [4] | Potency [5] | outcome [6] | Potency [16] | Potency [7] | Potency [8] | Potency [17] | outcome [10] | max response [11] 10.2% | Potency [18] | Potency [12] | Potency [13] | Potency [14] | Potency [15]

CCCCCCCCNC
inactive: Potency [1] | Potency [2] | Potency [3] | outcome [4] | Potency [5] | outcome [6] | Potency [7] | Potency [8] | Potency [17] | Potency [9] | outcome [10] | max response [11] 3.01% | Potency [18] | Potency [12] | Potency [13] | Potency [14]

O=[N+]([O-])c1cccc(I)c1
inactive: Potency [1] | Potency [2] | Potency [3] | outcome [4] | Potency [5] | outcome [6] | Potency [16] | Potency [7] | Potency [8] | Potency [9] | outcome [10] | max response [11] 0.342% | Potency [18] | Potency [12] | Potency [13] | Potency [14] | Potency [15]

OCCOc1cccc(OCCO)c1
inactive: Potency [1] | Potency [2] | Potency [3] | Potency [5] | Potency [19] | activity change, positive = activation [20] 0.271% | outcome [6] | Potency [16] | Potency [7] | Potency [17] | Potency [9] | outcome [10] | max response [11] 12.3% | Potency [12] | Potency [13] | Potency [14]
